From PubChem BioAssay AID504890 (The Scripps Research Institute Molecular Screening Center, 2011) come the findings set out here.

As a reminder, the EC50 is the concentration needed to bring the measured effect to its halfway point.

Values without a mark were called inactive.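 The calls were made as follows: active = EC50 at or below 10 µM; inactive = EC50 above 10 µM.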

The nature of this experiment: polarization artefacts in absence of PKA proteins – biochemical, fluorescence polarization, 1536-well HTS, artefact control for PKA-R2B complex activator project, dose response (AID 504890). Particulars: Cy5-IP20 FP artifact counterscreen, no PKA-R2B complex. In general terms: In fluorescence polarisation assays a small probe gives low polarisation when free and higher when bound to something large.
Take `O=C(O)c1sccc1SCc1ccc(Cl)cc1Cl`: the EC50 is above 114 µM.

As to `CN(C)c1ccc(N=Nc2ccc(S(=O)(=O)O)cc2)c2ccccc12`, the EC50 is above 114 µM.

Take `Nc1ncnc2c1nc(Sc1ccc(Cl)cc1)n2[C@@H]1O[C@@H]2COP(=O)(O)O[C@H]2[C@H]1O`: the EC50 was above 114 µM.

For the molecule `CCCC(=O)Nc1ncnc2c1ncn2[C@@H]1O[C@@H]2OP(=O)(O)OC[C@H]2[C@H]1OC(=O)CCC`, the EC50 was above 114 µM.

Consider `CCCC(=O)Nc1ncnc2c1ncn2[C@@H]1O[C@@H]2COP(=O)(O)O[C@H]2[C@H]1OC(=O)CCC`, for which the EC50 is above 114 µM.

Turning to `CCOP1(=O)OCC2OC(n3cnc4c(N)ncnc43)C(O)C2O1` (centres undefined), the EC50 was above 114 µM.

With `O=S(=O)(O)c1cccc2c(N=Nc3ccc(O)c4ncccc34)cccc12`, the EC50 is above 114 µM.

As for `Nc1ncnc2c1nc(Br)n2[C@@H]1O[C@@H]2COP(=O)(O)O[C@H]2[C@H]1O`, the EC50 is above 114 µM.

As for `Nc1nc2c(nc(Br)n2[C@@H]2O[C@@H]3COP(=O)(O)O[C@H]3[C@H]2O)c(=O)[nH]1`, the EC50 was above 114 µM.
